PLAP activator: PLAP enzyme activators, biochemical, luminescence, HTS. activation fold at 20 µM. Alkaline phosphatase, placental type (Homo sapiens), P05187. 1.2% of 96,000 active. purified PLAP enzyme, luminescent substrate read-out; stronger effect = higher value. AID 696, 2007; in the data active = activation fold above about 2
S1P2 ag: S1P2 receptor agonists, primary screen, cell-based. S1P2-expressing cell line, agonist reporter read-out. 0.46% of 97,000 active. Sphingosine 1-phosphate receptor 2 (Homo sapiens), O95136. activation, % at 4.5 µM. AID 729, 2007; in the data active = activation above about 16%
Target sequence (O95136 whole entry, looked up): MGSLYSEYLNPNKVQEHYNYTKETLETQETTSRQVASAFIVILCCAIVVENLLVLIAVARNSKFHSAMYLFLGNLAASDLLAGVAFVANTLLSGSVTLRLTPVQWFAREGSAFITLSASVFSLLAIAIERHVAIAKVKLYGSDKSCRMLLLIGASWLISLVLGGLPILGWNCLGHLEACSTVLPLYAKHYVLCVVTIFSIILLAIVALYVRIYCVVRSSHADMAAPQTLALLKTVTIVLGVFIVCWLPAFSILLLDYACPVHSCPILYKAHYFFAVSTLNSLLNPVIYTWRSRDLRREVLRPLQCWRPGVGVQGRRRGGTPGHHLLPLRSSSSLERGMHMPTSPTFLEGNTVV
GALR2 agonist: GALR2 receptor agonists, primary screen, cell-based; activation, % (test concentration not listed); GALR2-expressing cells, agonist activation read-out; 0.48% of 140,000 active; Galanin receptor type 2 (Homo sapiens), O43603; in the data active = activation above about 5%, passing the limit was not always enough
S1P2 antag: human S1P2 receptor antagonists, primary screen, cell-based | 0.21% of 97,000 active | Sphingosine 1-phosphate receptor 2 (Homo sapiens), O95136 | inhibition, % at 5 µM | cell-based S1P2 antagonist assay, inhibition at 5 uM; in the data active = inhibition above about 45%;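 note: CRE beta-lactamase reporter cells expressing human S1P2 stimulated with S1P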
GALR2 blocker: GALR2 antagonists in receptor-expressing cells, primary screen; 0.39% of 140,000 active; antagonist mode; inhibition, % at 4 µM; Galanin receptor type 2 (Homo sapiens), O43603; in the data active = inhibition above about 27%;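 note: cells stimulated with galanin 1-16 at roughly its EC80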
Of the large screens only hits and unclear results are named; the others gave an inactive call. In the library only some 2% were active in any assay of this set; here they are far more common.

O=C(NCc1ccc(OC(F)(F)F)cc1)C1CC(c2c(Cl)cccc2Cl)=NO1 (configuration not stated)	none
COc1ccc(-c2cc(-c3c(O)c(OC)c4occc4c3OC)[nH]n2)cc1	PLAP activator 2.3
C=CCn1c(SCC(=O)c2cc(C)n(C(C)COC)c2C)nc2sc(C)c(C)c2c1=O (configuration not stated)	none
CC(C)(C)C1CCc2c(C(=O)NNC(=O)CCC(=O)O)csc2C1 (configuration not stated)	none (no result: PLAP activator, S1P2 ag, S1P2 antag)
CCN(CCNC(=O)C1CCN(Cc2nc(-c3cccc(Cl)c3)oc2C)CC1)c1ccccc1	PLAP activator 2
O=C(N/N=C/c1cccc(Oc2ccc([N+](=O)[O-])cc2[N+](=O)[O-])c1)c1cncc(Br)c1	none
CCCCn1c(NC(=O)c2ccccc2Cl)c(C#N)c2nc3ccccc3nc21	GALR2 agonist 7.3
CC1(C)CC(=O)C(C=Nc2ccc(O)cc2)=C(O)C1	none
CCOC(=O)N1CCC(NC(=O)C2CCCN(C(=O)N3CCOc4ccccc43)C2)CC1 (configuration not stated)	none (no result: S1P2 ag, S1P2 antag)
COc1ccccc1-n1c(-c2cn(C)nc2C)n[nH]c1=S	none (no result: PLAP activator, S1P2 ag, S1P2 antag)
Cc1cccc(Nc2ncnc3nc[nH]c23)c1	none (no result: PLAP activator)
Cc1cc(C(=O)CN2C(=O)NC(C)(c3cccc(Br)c3)C2=O)c(C)n1Cc1ccco1 (configuration not stated)	S1P2 ag 36
CCn1cc(/C=N\NC(=O)c2ccc(Cl)cc2)cn1	none (no result: PLAP activator, S1P2 ag, S1P2 antag)
O=P(Cc1nnco1)(c1ccccc1)c1ccccc1	PLAP activator 2.1
CNC(=S)NNC(=O)CCn1nc(C)c(Br)c1C	PLAP activator 2.1
COc1ccccc1C1CN(c2ccc(F)cc2F)N=C1c1cccs1 (configuration not stated)	S1P2 ag 17, GALR2 agonist 37
Cc1ccccc1NC(=O)C1CCCN1/C=C/C(=O)C(F)(F)F (configuration not stated)	none (no result: PLAP activator, S1P2 ag, S1P2 antag)
CC1(C)CC(=O)C(C=Nc2ccc3cn[nH]c3c2)=C(O)C1	GALR2 blocker 31
CCc1ccc(-n2nnnc2SCC(=O)NNC(=O)c2ccco2)cc1	PLAP activator 2.3
CCN1CCN(C(=O)Nc2ccc(Cc3ccc(NC(=O)N4CCN(CC)CC4)cc3)cc2)CC1	PLAP activator 2
Cc1ccccc1NC(=S)NNC(=O)c1ccoc1C	PLAP activator 2.1
CCCn1c(=N)n(CCOCCOCCn2c(=N)n(CCC)c3ccccc32)c2ccccc21	none (no result: PLAP activator)
O=C(Nc1ccc2c(c1)OCO2)c1cnn2cccnc12	GALR2 agonist 374
N#CC1=C(S)N=C(N)C(c2nc(-c3ccccc3)cs2)C12CCCCC2 (configuration not stated)	PLAP activator 2.2
Cc1ccc(C)c(Nc2ncnc3nc[nH]c23)c1	PLAP activator 2.4
O=C(c1ccc(COc2ccc(Cl)cc2)o1)N1N=C(C(F)F)CC1(O)C(F)F (configuration not stated)	none (no result: PLAP activator, S1P2 ag, S1P2 antag)
Cc1ccc(OCC(=O)NNC(=O)C2CCN(c3nccc(C)n3)CC2)cc1	PLAP activator 2.5
Cc1ccc(/C=N/NC(=O)CC(=O)NCc2cccnc2)cc1	none (no result: PLAP activator, S1P2 ag, S1P2 antag)
O=[N+]([O-])c1ccc(N/N=C/c2cn(-c3ccccc3)nc2-c2ccccc2)cc1	S1P2 antag 67
Cc1ccc(C)c(NC(=S)NNC(=O)c2sccc2C)c1	PLAP activator 2.6
CC(=O)N/C(=C\c1ccccc1)C(=O)NCC(=O)O	none (no result: PLAP activator, S1P2 ag, S1P2 antag)
CCCCCCc1cc2cc(-c3nnc(-c4ccccc4O)o3)c(=O)oc2cc1O	GALR2 agonist 18 (no result: S1P2 ag, S1P2 antag)
COc1ccc(S(=O)(=O)NNC(=O)c2cc3cc4ccccc4nc3s2)cc1	PLAP activator 2
CSc1ccccc1N=CC1=C(O)CC(C)(C)CC1=O	GALR2 blocker 36 (no result: PLAP activator)
c1cc2c(cc1Nc1nc(-c3ccc4c(c3)OCO4)cs1)OCCO2	none
Cc1ccc(-c2nn(-c3ccccc3)c3[nH]c(=O)c(CNCc4ccccc4)cc23)cc1	none (no result: PLAP activator)
Cc1cc(C(=O)CSc2n[nH]c(N)n2)c(C)n1-c1cc(F)ccc1F	PLAP activator 2.4
Cc1cc(Nc2ccc(N3CCC(C)CC3)cc2)n2ncnc2n1	PLAP activator 2
CCOc1ccc2c(c1)n(CO)c(=S)n2CO	PLAP activator 2.3
CCCCS(=O)(=O)/C=C\C1C2C=CC(C2)C1S(=O)(=O)CCCC (configuration not stated)	none
O=C(COc1ccc(Cl)cc1Cl)Nc1c(-c2cccs2)nc2ccccn12	none (no result: PLAP activator, S1P2 ag, S1P2 antag)
CCCN1CCC(NC(=O)Nc2ccc(OC)c(OC)c2)CC1	S1P2 ag 35
COC(=O)C(C(=O)OC)C(C[N+](=O)[O-])c1ccc(O)c(OC)c1 (configuration not stated)	none (no result: PLAP activator, S1P2 ag, S1P2 antag)
O=C(CCC1CCCCC1)NNC(=O)c1cnccn1	none (no result: PLAP activator, S1P2 ag, S1P2 antag)
CCCc1cc(=O)[nH]c(SCc2cc(Cl)ccc2OC(F)F)n1	none
O=C(NCc1ccccc1)C(c1ccncc1)N(C(=O)c1csnn1)C1CC1 (configuration not stated)	none
O=C(Nc1nnc(-c2ccc(Cl)cc2)o1)c1nc2ccccc2s1	S1P2 antag 51
Cc1cc(C)cc(NS(=O)(=O)c2ccc(NC(=O)C3CCCCC3C(=O)O)cc2)c1 (configuration not stated)	none (no result: PLAP activator, S1P2 ag, S1P2 antag)
CCCCOc1ccccc1NC(=O)Cn1c(-c2nonc2N)nc2ccccc21	GALR2 agonist 7.8 (no result: S1P2 ag, S1P2 antag)
CCOC(=O)c1c(NC(=O)C(=O)N/N=C/c2ccccc2O)sc2c1CCCCC2	none (no result: PLAP activator, S1P2 ag, S1P2 antag)
Nc1c(C(=O)NCc2ccc(F)cc2)c2nc3ccccc3nc2n1CCCN1CCOCC1	PLAP activator 2, S1P2 ag 45, GALR2 agonist 41
Cc1cccc(C)c1Nc1nnc(SC(C)C(=O)Nc2c(C)n(C)n(-c3ccccc3)c2=O)s1 (configuration not stated)	none (no result: PLAP activator, S1P2 ag, S1P2 antag)
O=S(=O)(N/N=C\c1cn(-c2ccccc2)nc1-c1ccccc1)c1ccccc1	none
c1ccc2[nH]c(SCc3ccc(-c4nnco4)cc3)nc2c1	PLAP activator 2
Cc1ccc(C(=O)CSC2=NC(N)=C(C#N)C3(CCCCC3)C2C(N)=O)cc1 (configuration not stated)	none (no result: S1P2 ag, S1P2 antag)
O=C(Nc1nc2ccccc2s1)c1cc2c(s1)-c1ccccc1OC2	S1P2 ag 40
O=C(CSc1nc2[nH]ncc2c(=O)n1-c1ccccc1)c1ccc2c(c1)OCCO2	PLAP activator 2.4
CS(=O)(=O)N(CC(=O)NC1CC1)C1CCCCC1	none (no result: PLAP activator, S1P2 ag, S1P2 antag)
Fc1cc(Br)ccc1Nc1nc2ccccc2n2nnnc12	GALR2 agonist 6.1 (no result: PLAP activator, S1P2 ag, S1P2 antag)
CCc1cccc2sc(NC(=O)c3ccc(N4C(=O)CCC4=O)cc3)nc12	none (no result: PLAP activator, S1P2 ag, S1P2 antag)
O=C(COC(=O)c1sc2ccccc2c1Cl)Nc1ncc(Cl)cc1Cl	none (no result: PLAP activator, S1P2 ag, S1P2 antag)
Cc1ccc(S(=O)(=O)N2CC3(C)CN(S(=O)(=O)c4ccc(C)cc4)CC(C)(C2)C3O)cc1 (configuration not stated)	GALR2 agonist 5.0 (no result: S1P2 ag, S1P2 antag)
COC(C(=O)Nc1ccc(S(=O)(=O)Nc2ccc(F)cc2)cc1)c1ccccc1 (configuration not stated)	none (no result: PLAP activator, S1P2 ag, S1P2 antag)
O=C(Nc1cc(N2CCOCC2)ncn1)NC1(C(F)(F)F)Oc2ccccc2O1	none (no result: PLAP activator)
O=C(Nc1ccc(O)c(-c2nc3ccccc3o2)c1)C1(c2ccc(Br)cc2)CCCC1	none (no result: PLAP activator, S1P2 ag, S1P2 antag)
COC(C(=O)Nc1ccc(S(=O)(=O)N2CCCCC2)cc1)c1ccccc1 (configuration not stated)	PLAP activator 2
COc1cc2c(cc1OC)/C(=C/C#N)NC(C)(C)C2	S1P2 ag 26
O=C1CC(SC(=Nc2ccccc2)Nc2ccccc2)C(=O)N1c1cccc(Cl)c1 (configuration not stated)	none
CCc1nc2nc(C)cc(Nc3cccc(C(F)(F)F)c3)n2n1	PLAP activator 2.4 (no result: S1P2 ag, S1P2 antag)

Screening data (PubChem)
